Assay results: PubChem BioAssay AID2315 (National Center for Advancing Translational Sciences (NCATS), 2010)
About 27,000 (9.3%) of roughly 290,000 compounds were called active. This is one part of a sample in which actives are shown more often than they occur. Unmarked numbers belong to inactive results. Cut-off read from the data, not from the text of the source: active = inhibition mostly above about 28% (no sharp cut-off); inactive = mostly below about 43%.

Test: A qHTS for Small Molecule Inhibitors of Shiga Toxin; note: 0% is about no effect
Conditions: Vero cells, Shiga toxin protein synthesis inhibition reporter; at 38.7 µM, hits give high values

Question: With `CCOC(=O)CSc1nnc(NC(=O)c2cccc(S(=O)(=O)N3CCCC3)c2)s1` as the compound, how does the inhibition read?
Answer: -15%

Question: Which inhibition does the source give for `O=C(CSCc1c(F)cccc1Cl)NCC1CCCO1` (centres undefined) here?
Answer: -5.03%

Question: For `Cc1ccc(CCN2CC(C(=O)NCCc3ccccc3)CC2=O)cc1` (centres undefined), which inhibition is on record?
Answer: 16.6%

Question: With `CCOC(=O)N1CCN(C(=O)CSc2ccc(Cl)cc2)CC1` as the compound, how does the inhibition read?
Answer: 93.2% (active)

Question: Which inhibition does the source give for `Cc1ccsc1/C=N/Nc1ccc(Cl)nn1` here?
Answer: 17.1%

Question: With `COc1cccc(N(CC(=O)NC2CCCC2)C(=O)Cn2nnc(-c3ccc(C)o3)n2)c1` as the compound, how does the inhibition read?
Answer: 5.05%

Question: With `O=C1CCN(CCc2ccccc2)CCN1CCOc1ccccc1` as the compound, how does the inhibition read?
Answer: 7.81%

Question: With `O=C(CC1CCCCC1)NCc1ccco1` as the compound, how does the inhibition read?
Answer: -2.21%

Question: For `O=S(=O)(Nc1cccc(Oc2ccc(Cl)cc2)n1)c1ccc(F)cc1`, which inhibition is on record?
Answer: 1.95%

Question: With `Cc1ccccc1NC(=O)CCOc1ccccc1` as the compound, how does the inhibition read?
Answer: 58% (active)

Question: For `COc1ccc2[nH]c(=O)c(CN(Cc3cccnc3)S(=O)(=O)c3ccccc3F)cc2c1`, which inhibition is on record?
Answer: -10.7%

Question: With `CC(=O)N1c2ccc(S(=O)(=O)NCCC(=O)N(C)C3CCCCC3)cc2CC1C` (centres undefined) as the compound, how does the inhibition read?
Answer: 2.29%

Question: For `Cc1[nH]c2ccccc2c1SCC(=O)Nc1nccs1`, which inhibition is on record?
Answer: 63.6% (active)

Question: With `O=C1/C(=C/c2ccc3c(c2)OCO3)Oc2cc(OCC(=O)N3CC(O)C[C@H]3C(=O)O)ccc21` (some centres undefined) as the compound, how does the inhibition read?
Answer: -3%

Question: With `CC1(C)Cc2ccccc2-c2[nH]c(=S)[nH]c(=O)c21` as the compound, how does the inhibition read?
Answer: -5.22%

Question: For `COc1cc(/C=C2\C(=N)N3N=C(CC(=O)N4CCOCC4)SC3=NC2=O)cc(OC)c1OC`, which inhibition is on record?
Answer: -7.7%

Question: With `Cc1nn(CC(=O)Nc2ccc(F)cc2)c(=O)c2ccccc12` as the compound, how does the inhibition read?
Answer: -1.35%

Question: For `O=C(Nc1ccccc1N1CCN(C(=O)c2ccccc2)CC1)c1ccco1`, which inhibition is on record?
Answer: 9.04%

Question: For `COC(=O)c1[nH]c2ccc(Br)cc2c1NC(=O)Oc1ccccc1`, which inhibition is on record?
Answer: 51.9% (active)

Question: Which inhibition does the source give for `Nc1nc(SCC(=O)Nc2ccc(Cl)cc2C(F)(F)F)n[nH]1` here?
Answer: -27.1%

Question: With `O=C(Nc1ccccc1N1CCCCC1)c1ccc2nccnc2c1` as the compound, how does the inhibition read?
Answer: -14.9%

Question: With `COc1ccccc1N1CCN(C(=O)c2cn(-c3ccccc3)nc2-c2cccnc2)CC1` as the compound, how does the inhibition read?
Answer: 39.2% (active)

Question: With `Clc1ccc(-c2nnc(SCc3nc4ccccc4s3)o2)cc1` as the compound, how does the inhibition read?
Answer: 61.6% (active)

Question: With `C/C(=N/NC(=S)Nc1ccccc1)c1ccc2c(c1)OCO2` as the compound, how does the inhibition read?
Answer: 67.4%

Question: Which inhibition does the source give for `Cc1cccc2[nH]c(CN(C)C(=O)C3CCC(=O)N(CCc4ccccc4)C3)nc12` (centres undefined) here?
Answer: 17.9%

Question: For `Cc1cccc(OCC(=O)NC2CC(C)(C)NC(C)(C)C2)c1`, which inhibition is on record?
Answer: 1.98%

Question: With `COc1cccc(C(=O)Nc2ccc(N3CCCC3)cc2)c1` as the compound, how does the inhibition read?
Answer: 47.9% (active)

Question: For `CCCC(=O)N(CCN1CCOCC1)c1nc2ccc(OCC)cc2s1`, which inhibition is on record?
Answer: 1.4%

Question: For `Cc1ccc(NC(=O)CSCC(=O)NC2CCCCC2)cc1`, which inhibition is on record?
Answer: 5.95%

Question: For `COc1ccc2c(Cl)c(C(=O)NCc3ccco3)sc2c1`, which inhibition is on record?
Answer: 93.2% (active)

Question: With `CCNc1nc(-c2cc3ccccc3o2)cs1` as the compound, how does the inhibition read?
Answer: 83.5% (active)

Question: For `O=C(Nc1cccc(OC(=O)N2CCCCC2)c1)N1CCOCC1`, which inhibition is on record?
Answer: -5.26%

Question: Which inhibition does the source give for `COc1cccc(CNS(=O)(=O)c2ccc3c(c2)CC(C)N3C(=O)C2CCC2)c1` (centres undefined) here?
Answer: -3.12%

Question: With `COCCCNC(=O)Cc1ccc(-n2c(C)nc3cccnc32)cc1` as the compound, how does the inhibition read?
Answer: 1.73%

Question: Which inhibition does the source give for `CCc1ccc(-c2nnn(Cc3nc4ccccc4s3)n2)cc1` here?
Answer: 81% (active)

Question: For `COc1ccc(/C(N)=N/OC(=O)Cc2ccccc2)cc1`, which inhibition is on record?
Answer: 90% (active)

Question: Which inhibition does the source give for `COc1ccccc1C(=O)N1C(CC(=O)Nc2ccccc2C)C(=O)NC2CCCCC21` (centres undefined) here?
Answer: -1.4%

Question: With `O=c1[nH]c2cccnc2n1-c1ccc([N+](=O)[O-])cc1` as the compound, how does the inhibition read?
Answer: 6.32%

Question: For `Cc1ccc2nc(COc3ccc(N(C)S(=O)(=O)c4ccccc4)cc3)cc(=O)n2c1`, which inhibition is on record?
Answer: 13.5%

Question: Which inhibition does the source give for `COc1ccc(/C(O)=C2/C(=O)C(=O)N(c3nc(C)c(C)s3)C2c2ccco2)cc1` (centres undefined) here?
Answer: 30.6%

Question: Which inhibition does the source give for `O=C(CN1C(=O)/C(=C\c2ccccc2F)SC1=S)Nc1nc2ccccc2s1` here?
Answer: 51.7% (active)

Question: With `CCCCN1Cc2c(nc3cc(-c4ccccc4)[nH]n3c2=O)C1=O` as the compound, how does the inhibition read?
Answer: 2.49%

Question: With `Cc1cc(C)cc(NS(=O)(=O)c2ccc(F)cc2)c1` as the compound, how does the inhibition read?
Answer: 8.8%

Question: For `CCCCCC1CC(COc2ccccc2)OC1=O` (centres undefined), which inhibition is on record?
Answer: -10.6%

Question: Which inhibition does the source give for `O=C(Nc1ccccc1-c1ccccc1)c1ccccc1[N+](=O)[O-]` here?
Answer: 2.33%

Question: With `CCCCCC(O)(CCN1CCCCC1)c1ccccc1` (centres undefined) as the compound, how does the inhibition read?
Answer: -8.74%

Question: With `CN(C)S(=O)(=O)c1cccc(NC(=S)NCc2ccc3c(c2)OCO3)c1` as the compound, how does the inhibition read?
Answer: -10.4%

Question: For `NNC(=O)COc1ccc(C2SCCS2)cc1`, which inhibition is on record?
Answer: 20.4%

Question: With `Cc1nc2ccccc2c2oc(C(=O)NCC3CCCO3)cc12` (centres undefined) as the compound, how does the inhibition read?
Answer: -16%

Question: With `O=C(OCCN1C(=O)c2ccccc2C1=O)Oc1ccccc1` as the compound, how does the inhibition read?
Answer: -2.38%

Question: For `CCC(=O)Nc1nc(C)c(C(=O)Nc2cccc(Cl)c2)s1`, which inhibition is on record?
Answer: 12.8%

Question: Which inhibition does the source give for `CCOC(=O)c1nn(-c2cccc(C)c2)cc1C(=O)c1ccccc1` here?
Answer: 152% (active)

Question: Which inhibition does the source give for `Oc1ccc(CN2CCN(c3ncccn3)CC2)cc1` here?
Answer: -3.72%

Question: With `Cc1ccc(OCCCC(=O)Nc2ccc(S(=O)(=O)Nc3cc(C)nc(C)n3)cc2)cc1` as the compound, how does the inhibition read?
Answer: 12.9%

Question: Which inhibition does the source give for `Cc1cccc(-n2cnc(C(=O)Nc3cccnc3)c2)n1` here?
Answer: 101% (active)

Question: Which inhibition does the source give for `COc1cc(C(C(=O)NC2CCCC2)N(Cc2ccccc2)C(=O)c2snc(C(N)=O)c2N)ccc1O` (centres undefined) here?
Answer: -1.22%

Question: For `Cc1ccc(C(=O)N/C(=C/c2cccs2)C(=O)NCC2CCCO2)cc1` (centres undefined), which inhibition is on record?
Answer: 16.9%

Question: With `O=C(CSc1nc(-c2ccco2)cc(C(F)(F)F)n1)NCc1cccs1` as the compound, how does the inhibition read?
Answer: -12.1%

Question: Which inhibition does the source give for `Cc1cc2cc(CNC(=O)c3cccs3)ccc2[nH]1` here?
Answer: 21.3% (active)

Question: For `CC(=O)Nc1ccc(Oc2ccc3c(c2)C(=O)NC3=O)cc1`, which inhibition is on record?
Answer: -7.33%

Question: Which inhibition does the source give for `Cc1ccc(C(=O)Cn2cccn2)cc1` here?
Answer: 5.48%

Question: Which inhibition does the source give for `CC(Sc1nc2cc(Cl)ccc2s1)C(=O)Nc1ccc2c(c1)OCO2` (centres undefined) here?
Answer: 0% (active)

Question: For `C=CCc1c(C)nc2cc(-c3ccccc3)[nH]n2c1=O`, which inhibition is on record?
Answer: 45.5% (active)

Question: With `Cc1[nH]c(C)c(S(=O)(=O)N2CCN(c3cccc(C(F)(F)F)c3)CC2)c1C(=O)N1CCCCC1` as the compound, how does the inhibition read?
Answer: -4.18%

Question: Which inhibition does the source give for `Cc1nc(NC(=O)C23CCC(C)(C(=O)O2)C3(C)C)sc1C` (centres undefined) here?
Answer: -12.8%

Question: For `Cc1cc(C)n2nc(CNS(=O)(=O)c3c(F)c(F)c(F)c(F)c3F)nc2n1`, which inhibition is on record?
Answer: 9.24%

Question: Which inhibition does the source give for `Cc1nn(Cc2ccc(Cl)cc2)c(Cl)c1/C=N/NC(=O)c1cccnc1` here?
Answer: -8.32%

Question: For `CCOc1ccc(C(=O)CCN2CCOCC2)cc1`, which inhibition is on record?
Answer: -2.09%

Question: With `CCC1OC(c2ccc([N+](=O)[O-])cc2)=Nc2ccccc21` (centres undefined) as the compound, how does the inhibition read?
Answer: 6.08%

Question: For `O=C(NCCc1ccccc1)c1ccc(OCCOc2ccccc2)cc1`, which inhibition is on record?
Answer: -1.89%

Question: For `S=C(Nc1ccc(Br)cc1Cl)N1CCC2(CC1)OCCO2`, which inhibition is on record?
Answer: 76.2% (active)

Question: Which inhibition does the source give for `O=C(O)c1[nH]c2ccccc2c1C(c1cccc(O)c1)c1c(C(=O)O)[nH]c2ccccc12` here?
Answer: -5.15%

Question: For `COCCCN1C(=O)c2ccc(C(=O)OCC(=O)NCc3ccccc3OC)cc2C1=O`, which inhibition is on record?
Answer: 9.09%

Question: For `CCOC(=O)CSc1nc2ccc(C)cc2n2cnnc12`, which inhibition is on record?
Answer: 9.64%

Question: With `CC(=O)Nc1cc2ccc(OC(C)=O)cc2oc1=O` as the compound, how does the inhibition read?
Answer: -11.8%

Question: Which inhibition does the source give for `COc1ccccc1-n1cnc2cc(C(=O)NCC3CCCO3)ccc21` (centres undefined) here?
Answer: -4.06%

Question: For `CCOC(=O)[C@@H]1[C@H]2COc3cc(OC)ccc3[C@H]2N2C(=O)N(c3ccc(F)cc3)C(=O)[C@]12C`, which inhibition is on record?
Answer: -4.71%

Question: With `COC(=O)CSc1nnc(-c2cccnc2)o1` as the compound, how does the inhibition read?
Answer: 8.44%

Question: Which inhibition does the source give for `Cc1ccccc1OCC(=O)NCC(=O)OCC(=O)c1ccc2ccccc2c1` here?
Answer: 12.1%

Question: For `O=C(NCCc1ccc(Cl)cc1)c1cccc(N2CCCC2=O)c1`, which inhibition is on record?
Answer: 73.4% (active)

Question: With `COC(=O)c1c(NC(=O)CCCC(=O)O)sc2c1CCCCC2` as the compound, how does the inhibition read?
Answer: -0.986%

Question: Which inhibition does the source give for `CCOc1ccc(OCCSc2nc3ccccc3n2CC(=O)O)cc1` here?
Answer: 1.74%

Question: With `CC(C)Nc1nnc(SCC(=O)/C=C2\N(C)c3ccccc3C2(C)C)s1` as the compound, how does the inhibition read?
Answer: 13.3%

Question: For `O=C(O)c1ccc(NC(=O)c2ccc(COc3ccc(Cl)cc3)o2)cc1`, which inhibition is on record?
Answer: -8.9%

Question: For `COc1ccc(NC(=O)C(CC(C)C)NC(=O)C2CCC(C)CC2)cc1` (centres undefined), which inhibition is on record?
Answer: 35.8%

Question: For `COc1ccc(C(=O)OCC(=O)NCCCc2ccccc2)cc1OC`, which inhibition is on record?
Answer: -3.51%

Question: For `O=C(CN1C2=NCCN2c2ccccc21)c1cccs1`, which inhibition is on record?
Answer: -3.32%

Question: For `O=C(Nc1ccc2c(c1)OCO2)c1ccc(N2C(=O)c3ccccc3C2=O)cc1`, which inhibition is on record?
Answer: 17.3%

Question: With `CCc1ccccc1S(=O)(=O)Cc1ccc(C(=O)NCCc2ccccc2)o1` as the compound, how does the inhibition read?
Answer: 6.5%

Question: Which inhibition does the source give for `CCN(C(=O)COC(=O)c1ccc(COc2ccc3c(C)cc(=O)oc3c2)cc1)C1CCS(=O)(=O)C1` (centres undefined) here?
Answer: 33%

Question: Which inhibition does the source give for `Cc1cc(C)cc(NC(=O)NC2CCCCCCC2)c1` here?
Answer: 14.2%

Question: With `CN(C(=O)CSc1nnnn1-c1ccccc1)C1CCCCC1` as the compound, how does the inhibition read?
Answer: 31.7%

Question: With `O=C(O)c1cccc2c1C(=O)N(C1CCCC1)C2` as the compound, how does the inhibition read?
Answer: -4.27%

Question: For `COc1ccc(OCCCCN2CCC(C)CC2)cc1`, which inhibition is on record?
Answer: -6%
